The values that follow come from PubChem BioAssay (NCATS).

Assay [1] is described as follows: AP1 Signaling Pathway (AID 357). Note: % is set by controls: 0 for no effect and ±100 for the full control effect. To be noted: ME-180 AP-1-bla reporter, EGF-induced, beta-lactamase ratio, 5 h; at 17.2 µM (top of the series) unless noted. An outline of the steps: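 Cells are seeded overnight, exposed to compound titrations and an EC50 level of EGF for 5 hours at 37 °C, then loaded with CCF4 dye for 2.5 hours. Beta-lactamase activity under the AP-1 element is read as a blue/green ratio.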

In assay [2] the target is Cytochrome P450 1A2 (Homo sapiens) (UniProt P05177). Description: p450-cyp1a2 (AID 410; calls by dose curve; note: potency is the fitted concentration of half-maximal effect;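 for activity change, negative = inhibition: -100% = full effect of reference inhibitor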). In a few lines: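 Inhibition was calculated relative to 57 uM furafylline (full inhibition). The reaction used human CYP1A2 at 20nM with Luciferin-ME at its Km, 100uM, driven by an NADPH-regenerating system for 60 min at room temperature.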
Assay [3] can be described thus: Stat Signaling Pathway (AID 446).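 Note: ME-180 cervical cancer cells given 40 pM IL-6 alongside compound; SIE-controlled beta-lactamase reporter measured as 460/530 nm FRET emission ratio; % is set by controls: 0 for no effect and ±100 for the full control effect.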 In a few lines: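 ME-180 SIE-bla cells; overnight plating; cpd + IL-6 40 pM, 5 h, 37 C; LiveBLAzer 2.5 h RT; 460/530 nm emission ratio. Normalized to 300 pM IL-6 and 125 nM JAK inhibitor controls.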
For assay [4], the target named is Glucocorticoid receptor (Homo sapiens) (UniProt P04150). Description: GR-GFP Redistribution (AID 450;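 active = compounds whose dose series gives a full or clear partial fitted curve of increased nuclear translocation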; note: potency is the fitted concentration of half-maximal effect). To be noted: U2OS GR-GFP nuclear translocation, laser cytometry, 2 h.
The target in assay [5] is 3',5'-cyclic-AMP phosphodiesterase 4B (Homo sapiens) (UniProt Q07343). Nature of the assay: qHTS Assay for Inhibitors of PDE-IV (AID 607; active = well fitted activation curve with a large enough effect in the main read-out, with a control signal flat, not every such curve was filed as active; note: % of control where 0% means no effect). In a few lines:
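ACTOne HEK293 cells carry a modified cAMP-gated CNG channel and express endogenous PDE4; plated 1000 cells/well, compounds up to 22.9 uM final. Membrane-potential dye fluorescence (ex 535/em 590) was read; parental cells received 10 uM forskolin + 100 uM RO 20-1724.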
For orientation: Quantitative high-throughput screening tests each substance at several concentrations.

In assay [6] the target is Cytochrome P450 3A4 (Homo sapiens) (UniProt P08684). Nature of the assay: qHTS Assay for Activators of Cytochrome P450 3A4 (AID 885; active = well fitted curve in the direction sought with a large enough effect; an effect the other way counts as inactive or inconclusive; note: nearly all actives have a fitted effect of over 65% in size). In a few lines:
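20nM CYP3A4 + 25uM Luciferin-PPXE (=KM), 200mM KPO4; cpd 10 min RT; NADPH regen, 60 min RT; stop w/ detection buffer, 20 min; luminescence. Normalized to 57 uM ketoconazole.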

Assay [7] in a line: qHTS Assay for Identification of Small Molecule Antagonists for Thrombopoietin (TPO) Signaling Pathway (AID 918; active = well fitted curve in the direction sought with a large enough effect; an effect the other way counts as inactive or inconclusive; note: potency is the fitted concentration of half-maximal effect; nearly all actives have a fitted effect of over 60% in size). To be noted: TPO-dependent cell signaling reporter, antagonist mode. An outline of the steps: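 First, Ba/F3 reporter cells expressing human TPO receptor were held overnight without IL-3. Next, compound and 26 pM TPO were added. After 24 hrs incubation at 37 C, luciferase luminescence under the Glycoprotein IIb promoter was recorded.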

Assay [8] concerns the target Muscarinic acetylcholine receptor M1 (Rattus norvegicus) (UniProt P08482). Description: qHTS Assay for Antagonists of Acetylcholine Muscarinic M1 Receptor: Kinetic Measurement of Intracellular Calcium Response (AID 943; active = well fitted curve in the direction sought with a large enough effect; an effect the other way counts as inactive or inconclusive;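 note: Fluo-4 calcium signal as peak divided by basal fluorescence over 4 min; nearly all actives have a fitted effect of over 75% in size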). An outline of the steps: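 Intracellular calcium flux, recorded with Fluo-4 in a kinetic plate reader, served as signal; the response to carbachol at EC80 (100 nM final) was taken as maximal over minimal fluorescence after a 10 min compound pre-incubation in rat M1-CHO cells.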

Assay [9] concerns the target Pyruvate kinase (Leishmania mexicana) (UniProt Q27686). Nature of the assay: qHTS Validation Assay for Inhibitors of Leishmania Mexicana Pyruvate Kinase (AID 945; active = well fitted curve in the direction sought with a large enough effect; an effect the other way counts as inactive or inconclusive;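 note: 0% = DMSO only neutral control wells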). In a few lines:
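Compounds are tested as eight-point concentration series. Reactions contain 0.2 nM LmPYK E451W, 0.5 mM PEP, 0.1 mM ADP, 7 mM MgCl2 and 50 mM KCl at pH 7.2, run 1 h at room temperature, then read by PKLight luminescence.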

Assay [10] has as its target Alpha-galactosidase (Coffea arabica) (UniProt Q42656). Description: Counterscreen for Glucocerebrosidase Inhibitors: qHTS Assay for Coffee Bean alpha-Galactosidase at pH 4.5 (AID 957; active = well fitted curve in the direction sought with a large enough effect; an effect the other way counts as inactive or inconclusive;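 note: plate controls were enzyme alone for no effect and no enzyme for full effect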). In a few lines: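 AC50 values derive from Hill-equation modeling of concentration-response data, normalized to no-enzyme and full-activity controls. The pH 4.5 citrate assay used 2 nM coffee bean enzyme and 80 uM fluorogenic substrate for 20 min.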

The target of assay [11] is Pyruvate kinase PKM (Homo sapiens) (UniProt P14618). Nature of the assay: qHTS Assay for Inhibitors of Human Muscle Pyruvate Kinase (AID 958; active = well fitted curve in the direction sought with a large enough effect; an effect the other way counts as inactive or inconclusive). An outline of the steps:
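ATP production by PKM2 detected via luciferase luminescence after 1 h room-temperature reaction (0.1 nM enzyme, PEP at Km 0.5 mM, ADP 0.1 mM, pH 7.2 imidazole buffer). Inhibition scaled to no-enzyme control; activation referenced to 0.3 nM enzyme wells.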

Assay [12] has as its target alpha-glucosidase (Oryza sativa, rice) (UniProt Q653V4). Description: Counterscreen for Glucocerebrosidase Inhibitors: qHTS Assay for Rice alpha-Glucosidase at pH 5.0 (AID 997; active = well fitted curve in the direction sought with a large enough effect; an effect the other way counts as inactive or inconclusive;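 note: 0% = full activity with enzyme and -100% = basal without enzyme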). In a few lines: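 Rice alpha-glucosidase (4 nM final) with 400 uM 4-methylumbelliferyl-alpha-D-glucopyranoside in citrate buffer pH 5.0, 20 min at room temperature, stopped at pH 10; fluorescence 365/440 nm, compounds 0.7 nM–77 uM, AC50 from Hill fits.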
On the technique in general: Counterscreens check selectivity or assay interference.

The target in assay [13] is Alpha-galactosidase (Coffea arabica) (UniProt Q42656). Description: Counterscreen for Glucocerebrosidase Inhibitors: qHTS Assay for Coffee Bean alpha-Galactosidase at pH 5.9 (AID 998; active = well fitted curve in the direction sought with a large enough effect; an effect the other way counts as inactive or inconclusive;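 note: plate controls were uninhibited enzyme for no effect and no-enzyme basal signal for full effect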). In a few lines: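 Compounds were titrated from 0.7 nM to 77 uM against green coffee bean alpha-galactosidase (2 nM) using 80 uM fluorogenic 4-methylumbelliferyl substrate. After 20 min at room temperature, reactions were stopped at pH 10 and read by fluorescence.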

Assay [14] can be described thus: NFAT Signaling Pathway (AID 444).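 Note: carbachol stimulus at about its EC50 of 1 µM final; % is set by controls: 0 for no effect and ±100 for the full control effect.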 To be noted: Jurkat NFAT-bla M1, carbachol, beta-lactamase ratio, 5 h; at 17.2 µM (top of the series) unless noted. An outline of the steps: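 Read-out: CCF4 FRET ratio (460 nm/530 nm) after 1 h RT dye loading, used for %activity and AC50 from titration series. Cells: Jurkat NFAT-β-lactamase/M1 line, treated with compound plus 1 uM carbachol for 5 h, 37 °C.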

The target of assay [15] is Glucocorticoid receptor (Homo sapiens) (UniProt P04150). Description: GR-EFC Redistribution (AID 451; calls by dose curve; note: potency is the fitted concentration of half-maximal effect). To be noted: CHO-K1 GR-EFC translocation, beta-gal luminescence, 2 h. In a few lines: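 Translocation of GR-ED fusion to nuclear EA restores b-gal, read by luminescence after 1 h room-temperature detection. Engineered CHO-K1 biosensor cells, 1,000/well, exposed 2 h at 37 C to titrations up to 46 uM final.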

Assay [16] concerns the target Guanine nucleotide-binding protein G(i) subunit alpha-1 (Homo sapiens) (UniProt P63096). Nature of the assay: qHTS Assay for Inhibitors of RGS12 GoLoco Motif Activity (Green Fluorophore) (AID 879; active = well fitted curve in the direction sought with a large enough effect; an effect the other way counts as inactive or inconclusive;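 note: 0% = labeled peptide with Gαi1 and full inhibition = labeled peptide alone without protein; negative values mean loss of peptide binding seen as reduced polarization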). In a few lines:
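Fluorescence polarization assay: 50 nM Gαi1 with 10 nM FITC-labeled RGS12 GoLoco peptide in 10 mM Tris pH 7.5, 150 mM NaCl, 0.1 mM GDP, 0.05% NP40, 10 min at room temperature with compound.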

The target of assay [17] is Muscarinic acetylcholine receptor M1 (Rattus norvegicus) (UniProt P08482). Description: qHTS Assay for Antagonists of Acetylcholine Muscarinic M1 Receptor: Measurement of IP-One Response (AID 944; active = well fitted curve in the direction sought with a large enough effect; an effect the other way counts as inactive or inconclusive; note: nearly all actives have a fitted effect of over 75% in size). In a few lines:
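Steps: plate transfected CHO-M1 cells overnight; add test compound, 10 min; add carbachol (200 nM, EC80) in stimulation buffer with LiCl; incubate 30 min; add labelled IP1 tracer and anti-IP1 antibody in lysis buffer; read HTRF after 10 min.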

Assay [18] addresses Pyruvate kinase PKM (Homo sapiens) (UniProt P14618). Description: qHTS Assay for Activators of Human Muscle Pyruvate Kinase (AID 954; active = well fitted curve in the direction sought with a large enough effect, not every such curve was filed as active;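 note: 0% = uninhibited enzyme and -100% = no enzyme or full thiadiazolimine inhibition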). In a few lines: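 Luminescence from a luciferase ATP-detection/stop reagent reported PKM2 activity. Reactions contained 0.1 nM purified human enzyme, 0.5 mM PEP, 0.1 mM ADP and 7 mM MgCl2 at pH 7.2, run 1 h at RT.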

Molecules are shown by their SMILES. Values without a mark were called inactive. Results filed as inconclusive are left out. Active and inactive are the calls of the source. Unless noted, calls come from the whole dose curve; as a rule, active = well fitted curve in either direction with a large enough effect (not every such curve was filed as active); inconclusive = small, poorly fitted or top-dose-only effect, or another doubt; inactive = flat fitted curve, though single readings scatter.

Sequence of Pyruvate kinase (Leishmania mexicana) (Q27686 2-499 E452W): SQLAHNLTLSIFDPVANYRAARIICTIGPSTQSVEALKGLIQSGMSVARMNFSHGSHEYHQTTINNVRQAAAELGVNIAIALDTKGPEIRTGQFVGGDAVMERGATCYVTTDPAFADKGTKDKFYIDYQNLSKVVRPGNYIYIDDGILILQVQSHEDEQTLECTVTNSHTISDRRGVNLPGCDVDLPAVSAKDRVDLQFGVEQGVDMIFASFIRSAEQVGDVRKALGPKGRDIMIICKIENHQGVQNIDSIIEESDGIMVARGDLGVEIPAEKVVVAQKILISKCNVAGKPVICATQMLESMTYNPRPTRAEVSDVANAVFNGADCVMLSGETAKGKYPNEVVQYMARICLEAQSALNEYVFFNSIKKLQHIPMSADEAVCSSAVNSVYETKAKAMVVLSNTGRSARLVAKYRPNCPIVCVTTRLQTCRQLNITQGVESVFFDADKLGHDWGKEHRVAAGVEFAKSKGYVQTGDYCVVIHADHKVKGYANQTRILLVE
Sequence of Pyruvate kinase PKM (Homo sapiens) (P14618 whole entry, looked up): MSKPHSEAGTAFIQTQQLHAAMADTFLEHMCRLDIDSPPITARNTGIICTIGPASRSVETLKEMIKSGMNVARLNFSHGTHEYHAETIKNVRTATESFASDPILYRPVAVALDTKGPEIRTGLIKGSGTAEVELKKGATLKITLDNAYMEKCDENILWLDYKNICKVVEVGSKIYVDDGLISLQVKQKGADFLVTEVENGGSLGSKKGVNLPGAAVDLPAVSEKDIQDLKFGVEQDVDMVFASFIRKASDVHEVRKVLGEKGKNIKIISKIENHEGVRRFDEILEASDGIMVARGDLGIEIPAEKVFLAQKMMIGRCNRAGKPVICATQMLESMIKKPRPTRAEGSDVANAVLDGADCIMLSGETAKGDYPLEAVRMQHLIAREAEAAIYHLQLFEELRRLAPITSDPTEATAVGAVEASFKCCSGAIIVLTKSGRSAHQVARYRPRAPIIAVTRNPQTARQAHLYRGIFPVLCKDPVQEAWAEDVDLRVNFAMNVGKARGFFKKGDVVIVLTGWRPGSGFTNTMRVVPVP
Sequence of Alpha-galactosidase (Coffea arabica) (Q42656 whole entry, looked up): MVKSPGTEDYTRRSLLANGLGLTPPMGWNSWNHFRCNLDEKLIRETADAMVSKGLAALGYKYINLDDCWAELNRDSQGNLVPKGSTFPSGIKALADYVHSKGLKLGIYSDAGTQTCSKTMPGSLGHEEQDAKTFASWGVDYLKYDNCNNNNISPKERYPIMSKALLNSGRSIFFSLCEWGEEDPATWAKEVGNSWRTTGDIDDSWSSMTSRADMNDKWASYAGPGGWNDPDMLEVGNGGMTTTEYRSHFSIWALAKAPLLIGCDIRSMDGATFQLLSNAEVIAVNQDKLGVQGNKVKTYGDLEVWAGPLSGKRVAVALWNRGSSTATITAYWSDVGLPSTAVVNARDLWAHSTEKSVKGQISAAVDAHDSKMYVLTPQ
Sequence of 3',5'-cyclic-AMP phosphodiesterase 4B (Homo sapiens) (Q07343 whole entry, looked up): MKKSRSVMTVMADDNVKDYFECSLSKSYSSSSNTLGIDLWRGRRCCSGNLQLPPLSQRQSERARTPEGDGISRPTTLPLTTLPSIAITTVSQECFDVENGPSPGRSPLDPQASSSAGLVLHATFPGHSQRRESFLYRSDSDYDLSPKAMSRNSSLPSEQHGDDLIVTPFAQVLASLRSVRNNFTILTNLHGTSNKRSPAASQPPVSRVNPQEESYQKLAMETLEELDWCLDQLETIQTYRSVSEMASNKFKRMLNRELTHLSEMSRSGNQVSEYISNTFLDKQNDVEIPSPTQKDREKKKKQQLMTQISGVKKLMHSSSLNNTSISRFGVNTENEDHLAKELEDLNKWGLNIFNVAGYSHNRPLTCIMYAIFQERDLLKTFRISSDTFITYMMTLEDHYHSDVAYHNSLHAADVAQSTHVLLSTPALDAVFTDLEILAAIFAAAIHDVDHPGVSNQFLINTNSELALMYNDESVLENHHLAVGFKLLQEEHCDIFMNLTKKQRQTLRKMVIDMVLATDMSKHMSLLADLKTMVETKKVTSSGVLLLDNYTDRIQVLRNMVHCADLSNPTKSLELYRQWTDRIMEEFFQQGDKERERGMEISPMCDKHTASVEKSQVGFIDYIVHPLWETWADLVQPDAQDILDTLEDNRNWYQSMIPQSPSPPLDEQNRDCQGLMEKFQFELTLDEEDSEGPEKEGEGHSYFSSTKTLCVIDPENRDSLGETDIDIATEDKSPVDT
Sequence of Cytochrome P450 1A2 (Homo sapiens) (P05177 whole entry, looked up): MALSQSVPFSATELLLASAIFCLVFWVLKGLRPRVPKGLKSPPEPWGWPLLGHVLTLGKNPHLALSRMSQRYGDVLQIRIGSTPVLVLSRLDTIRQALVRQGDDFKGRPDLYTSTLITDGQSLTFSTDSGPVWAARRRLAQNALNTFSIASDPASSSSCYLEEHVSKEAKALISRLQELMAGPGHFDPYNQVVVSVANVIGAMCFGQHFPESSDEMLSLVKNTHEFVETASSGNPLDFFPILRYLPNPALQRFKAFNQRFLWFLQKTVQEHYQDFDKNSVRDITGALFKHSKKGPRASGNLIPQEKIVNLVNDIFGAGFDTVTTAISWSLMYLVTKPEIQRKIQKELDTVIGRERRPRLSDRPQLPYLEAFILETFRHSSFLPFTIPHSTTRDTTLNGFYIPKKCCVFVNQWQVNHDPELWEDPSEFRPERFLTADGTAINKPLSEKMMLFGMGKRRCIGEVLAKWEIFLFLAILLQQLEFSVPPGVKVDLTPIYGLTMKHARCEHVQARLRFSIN
Sequence of Muscarinic acetylcholine receptor M1 (Rattus norvegicus) (P08482 whole entry, looked up): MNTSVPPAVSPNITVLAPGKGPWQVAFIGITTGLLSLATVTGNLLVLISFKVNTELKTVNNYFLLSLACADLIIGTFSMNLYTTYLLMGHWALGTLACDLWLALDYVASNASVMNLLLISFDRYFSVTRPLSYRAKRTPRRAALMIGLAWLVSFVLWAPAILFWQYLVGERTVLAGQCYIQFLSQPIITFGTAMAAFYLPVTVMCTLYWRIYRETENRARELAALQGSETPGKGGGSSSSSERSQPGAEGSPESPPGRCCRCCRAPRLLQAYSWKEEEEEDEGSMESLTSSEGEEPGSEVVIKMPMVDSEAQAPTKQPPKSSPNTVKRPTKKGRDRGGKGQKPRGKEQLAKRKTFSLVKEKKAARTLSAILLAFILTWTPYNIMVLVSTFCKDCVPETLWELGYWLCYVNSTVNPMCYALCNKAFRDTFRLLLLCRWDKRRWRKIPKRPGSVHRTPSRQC
Sequence of Glucocorticoid receptor (Homo sapiens) (P04150 whole entry, looked up, the tested form may be a part): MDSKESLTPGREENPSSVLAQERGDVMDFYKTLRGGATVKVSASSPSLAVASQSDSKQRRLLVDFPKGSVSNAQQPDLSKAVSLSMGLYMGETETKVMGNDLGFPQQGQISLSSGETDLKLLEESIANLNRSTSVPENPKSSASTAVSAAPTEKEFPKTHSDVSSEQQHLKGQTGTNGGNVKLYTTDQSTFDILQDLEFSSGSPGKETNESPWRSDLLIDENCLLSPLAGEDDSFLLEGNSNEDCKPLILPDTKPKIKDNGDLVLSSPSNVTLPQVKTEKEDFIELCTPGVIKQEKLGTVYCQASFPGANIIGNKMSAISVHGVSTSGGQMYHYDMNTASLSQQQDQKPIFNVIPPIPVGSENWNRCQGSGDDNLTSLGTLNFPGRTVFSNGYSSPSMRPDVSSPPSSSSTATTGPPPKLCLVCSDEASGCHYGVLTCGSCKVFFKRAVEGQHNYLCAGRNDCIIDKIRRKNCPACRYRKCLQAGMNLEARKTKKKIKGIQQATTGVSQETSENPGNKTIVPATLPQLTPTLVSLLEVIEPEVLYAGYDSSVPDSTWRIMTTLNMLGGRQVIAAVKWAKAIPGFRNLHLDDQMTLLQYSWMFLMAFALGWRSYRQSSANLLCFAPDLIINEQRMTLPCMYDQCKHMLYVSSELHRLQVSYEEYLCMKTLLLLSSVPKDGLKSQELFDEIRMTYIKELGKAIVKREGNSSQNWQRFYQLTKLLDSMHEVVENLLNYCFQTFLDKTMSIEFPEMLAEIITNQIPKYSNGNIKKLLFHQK
Sequence of Cytochrome P450 3A4 (Homo sapiens) (P08684 whole entry, looked up): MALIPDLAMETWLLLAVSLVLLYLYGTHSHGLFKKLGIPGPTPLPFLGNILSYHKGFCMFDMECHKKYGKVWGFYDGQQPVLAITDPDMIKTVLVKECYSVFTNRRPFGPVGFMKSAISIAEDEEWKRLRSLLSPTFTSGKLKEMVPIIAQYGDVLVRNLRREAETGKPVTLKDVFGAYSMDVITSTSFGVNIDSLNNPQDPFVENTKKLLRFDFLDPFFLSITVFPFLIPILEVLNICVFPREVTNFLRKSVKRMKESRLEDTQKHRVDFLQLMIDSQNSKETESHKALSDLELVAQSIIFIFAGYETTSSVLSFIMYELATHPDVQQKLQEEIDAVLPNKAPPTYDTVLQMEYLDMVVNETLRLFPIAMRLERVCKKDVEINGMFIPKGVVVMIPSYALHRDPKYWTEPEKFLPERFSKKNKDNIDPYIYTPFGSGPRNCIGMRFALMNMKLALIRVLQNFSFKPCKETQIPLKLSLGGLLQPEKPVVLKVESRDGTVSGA
Sequence of Guanine nucleotide-binding protein G(i) subunit alpha-1 (Homo sapiens) (P63096 whole entry, looked up): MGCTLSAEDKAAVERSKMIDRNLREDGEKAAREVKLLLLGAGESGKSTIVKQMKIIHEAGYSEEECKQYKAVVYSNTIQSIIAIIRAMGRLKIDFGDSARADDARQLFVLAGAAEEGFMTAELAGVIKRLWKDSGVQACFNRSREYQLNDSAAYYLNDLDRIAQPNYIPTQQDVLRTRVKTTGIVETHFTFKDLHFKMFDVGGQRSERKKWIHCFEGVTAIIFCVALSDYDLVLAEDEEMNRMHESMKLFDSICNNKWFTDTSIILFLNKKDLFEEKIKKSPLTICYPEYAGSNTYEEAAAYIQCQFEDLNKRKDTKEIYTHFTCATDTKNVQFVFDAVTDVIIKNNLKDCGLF

In the case of `C=CCN1CCc2cccc3c2[C@@H]1Cc1ccc(O)c(O)c1-3`, in [1], the activity change, negative = inhibition was -21.9% [at 38 µM]. Besides, the Potency in assay [2] was 3.16 µM (active); in assay [4] it was over 46 µM; in assay [7] it was 10 µM (active). In addition, the molecule was classed as inactive in assay [3], in assay [5], in assay [10], in assay [12] and in assay [13]. In addition, the Potency result in [6], in assay [8], in [9] and in [11] was “inactive” each time.
For `C=CCOC(=O)C1=C(C)OC(N)=C(C#N)[C@@]12C(=O)N(CC(N)=O)c1ccccc12`, the activity change, negative = inhibition in assay [1] is 6.24%; in [14], -10.1%.
On to `CCN(CC)c1ccc(N=Cc2c(O)n(-c3ccccc3C)c(=O)[nH]c2=O)cc1`, for which the activity change, negative = inhibition in [1] is -21.6%; in assay [14], -29.8%. Further, the result in [3] was inactive. Besides, the Potency in [4] is over 20.6 µM.
Regarding `N[C@@H]1CCc2cc(O)c(O)cc2C1`, the results for the activity change, negative = inhibition in assay [1] and in assay [14] were -9.85% [at 38 µM] and -2.09% [at 38 µM], respectively. In addition, the Potency result in assay [2], in assay [16], in assay [8], in assay [17] and in [9] was “inactive” throughout. The Potency in [4] was over 46 µM; in assay [15] it was over 46 µM; in assay [7] it was 10 µM (active). The molecule was called inactive in assay [5], in assay [18], in assay [10], in assay [12] and in assay [13].
Turning to `O=C(c1ccco1)C12CN3CN(CN(C3)C1)C2`, the activity change, negative = inhibition in assay [1] was 4.87%; in [14], -11.2%. Further, the call in assay [3] was inactive. In addition, the Potency in [4] was over 20.6 µM.
The like results for `CCCCSP1(=S)NCCCN1` were, in that order, -7.63%, -2.25%, “inactive” and over 20.6 µM.
The like results for `CC(=NCCO)c1c(O)n(C)c(=O)n(C)c1=O` were, in that order, 9.85%, -3.31%, “inactive” and over 20.6 µM.
On to `CCCN1CCc2cccc3c2[C@@H]1Cc1ccc(O)c(O)c1-3`, for which the activity change, negative = inhibition in [1] was 6.42% [at 38 µM]. In addition, the Potency in assay [2] is 3.98 µM (active); in assay [4], over 46 µM; in [15] it was over 46 µM; in [7], 12.6 µM (active). For the same molecule, the call in assay [3], in assay [5], in [18], in assay [10] and in [12] was inactive. Moreover, the Potency result in assay [6], in assay [17] and in [9] was “inactive” throughout.
As to `CCOCCN1CCC(OC(C)=O)C(C)C1` (stereo not given), the activity change, negative = inhibition was -2.51% in assay [1] and -5.87% in [14]. Moreover, the call in assay [3] was inactive.
The like results for `O=P(c1ccccc1)(c1ccccc1)N1CCCCC1` were, in that order, -9.35%, -3.91% and “inactive”.
